Test results published in PubChem BioAssay AID372 (MTDP, 2006).
About 770 (0.77%) of roughly 100,000 compounds were called active. The list comes from a sample in which actives are over-represented; it also holds similar structures and randomly drawn compounds. Unmarked numbers belong to inactive results. Rule as the data show it: active = inhibition above about 50%; inactive = the rest.

Each compound was assayed against Gag-Pol polyprotein (Human immunodeficiency virus type 1 group M subtype B (isolate HXB2)) (UniProt P04585) (assay: RNase H inhibition, HIV 1 Gag Pol polyprotein, FRET biochemical assay, screening (AID 372)). Conditions: HIV-1 RT RNase H, FRET RNA/DNA substrate fluorescence; at 10 µM; stronger effect = higher value.

SMILES	inhibition
CCCCNCCCCOc1ccccc1C(C)(C)C	8%
CCN(CC)S(=O)(=O)c1ccc(-c2ccc(S(=O)(=O)N(CC)CC)cc2)cc1	11%
O=C1C(Cl)=CC(=NS(=O)(=O)c2ccc(Cl)cc2)c2ccccc21	8%
CCOc1ccc(-n2c(O)c(C3=c4cc(Br)ccc4=NC3=O)sc2=S)cc1	9%
COc1cccc(OCCn2cc(C=C3C(=O)NC(=S)NC3=O)c3ccccc32)c1	57% (active)
O=[N+]([O-])c1ccc(N2CCCC2)c(C(F)(F)F)c1	21%
CCc1ccc(C=NC23CN4CN(CN(C4)C2)C3)s1	5%
Cc1c(NC(=S)NC(=O)/C=C/c2ccccc2)cccc1-c1nc2ccccc2o1	36%
Cc1cc(/C=N/NC(N)=S)c(C)n1-c1cccc([N+](=O)[O-])c1	52% (active)
COc1ccc(C(=O)NC(=S)Nc2ccc(-c3nc4ccccc4[nH]3)cc2)cc1[N+](=O)[O-]	60% (active)
COc1ccc(C(=O)NC(=S)Nc2ccc3oc(-c4cccc(F)c4)nc3c2)cc1[N+](=O)[O-]	41%
O=C(NCc1ccccn1)Nc1ccc(Cl)c(Cl)c1	9%
CC1(C)C(c2ccccc2)=[N+]([O-])C2(CCCCC/C2=N\NC(N)=O)N1O (stereo unspecified)	0%
Cc1ccc(C(=O)c2cccc(C(=O)c3ccc(C)cc3)c2)cc1	7%
Cc1ccc([N+](=O)[O-])cc1S(=O)(=O)n1cnc2ccccc21	22%
CCOc1ccc(C(=O)NC(=S)Nc2ccc(Cl)cc2)cc1Cl	7%
O=C(Nc1ccc(-c2nc3ccc(NC(=O)c4ccccc4[N+](=O)[O-])cc3[nH]2)cc1)c1ccccc1[N+](=O)[O-]	13%
CC(=O)c1cccc(NC(=O)/C(=C\c2ccc(Br)cc2)NC(=O)c2ccc(C)cc2)c1	42%
O=C(Nc1ccc(O)cc1)Nc1ccc(Cl)cc1	17%
CC(C)COc1ccc(/C=C2\SC(=S)NC2=O)c2ccccc12	51% (active)
COc1ccc(CCN=C(Nc2ccccc2)SC2CC(=O)N(c3ccccc3)C2=O)cc1 (stereo unspecified)	6%
CCCC(=O)Nc1cc(-c2nc3cc(Cl)ccc3o2)ccc1C	12%
Cc1nnc(C)n1/N=C/c1ccc(O)c(O)c1	44%

SMILES	inhibition
COC(=O)c1c(C)oc2cc(Br)c(OC(=O)c3cccc([N+](=O)[O-])c3)cc12	0%
CCN(CC)c1ccc(/C=N/NC(=O)CCC(=O)Nc2cccc(Cl)c2C)c(O)c1	6%
N/C(=N/OC(=O)c1cccc([N+](=O)[O-])c1)c1nonc1N	14%
O=C(/C=C\c1ccccc1)Nc1cccc(-c2nc3ccccc3[nH]2)c1	21%
Cc1c(O)ccc(C(=O)Cc2ccccc2Cl)c1O	10%
C=CCNC(=O)Nc1ccc2nc3c4ccccc4c4ccccc4c3nc2c1	51% (active)
O=c1[nH]c(-c2ccc(Br)cc2)nc2ccccc12	13%
COc1cccc(-c2csc(/C(C#N)=C\Nc3cc(OC)c(Cl)cc3OC)n2)c1	16%
CC(=O)N(C)c1ccc(NC(=O)/C=C/c2ccccc2)cc1	9%
COC(=O)C1=C(C(=O)OC)SC2(S1)C(C(=O)OC)=C(C(=O)OC)SC1=C2c2cccc(C)c2NC1(C)C	18%
Cc1ccc([N+](=O)[O-])cc1-c1ccc(/C=C(\C#N)C(=O)NCc2ccco2)o1	1%
O=C(N/N=C/c1ccc(/C=N/NC(=O)c2ccc([N+](=O)[O-])cc2)cc1)c1ccc([N+](=O)[O-])cc1	0%
O=C1OC(c2sc3ccccc3c2Cl)=N/C1=C/c1ccc(F)cc1	1%
Cc1ccc(-c2nc3ccccc3s2)cc1NC(=O)c1ccc(Cl)c([N+](=O)[O-])c1	3%
C=CCN1C(=O)/C(=C\c2ccc(O)c(OCC)c2)C(=O)NC1=S	11%
CN1C(=O)NC(=O)/C(=C/c2ccc(-c3cc([N+](=O)[O-])ccc3Cl)o2)C1=O	20%
O=C(Nc1nc(-c2ccc(Cl)cc2)cs1)c1ccc([N+](=O)[O-])cc1	51% (active)
O=C(O)c1ccc(-c2cc(Cl)ccc2Cl)o1	0%
Cc1ccccc1N1C(=O)NC(=O)/C(=C\c2cccn2-c2ccc(Cl)cc2)C1=O	42%
COc1cc(OC)cc(C(=O)Nc2cccc(-c3nc4ccccc4s3)c2)c1	5%
C=CCOc1cccc(/C=N/NC(=O)C(=O)Nc2ccc(C)c(C)c2)c1	1%
O=C(O)CC1SC(=NC(=O)c2ccco2)N(c2ccccc2)C1=O (stereo unspecified)	0%
O=S(=O)(Oc1ccc2ccccc2c1)c1cc(Cl)c(Cl)cc1Cl	58% (active)

SMILES	inhibition
CSc1nc(C)c(C(C)=O)cc1C#N	13%
c1ccc(CCCN2CCN(Cc3cccnc3)CC2)cc1	5%
Cc1ccc2[nH]c(=O)c(C(=O)/C=C/c3ccccc3Cl)c(-c3ccccc3)c2c1	55% (active)
CCOC(=O)C1=C(C)NC(C)=C(C(=O)OC)C1c1ccc([N+](=O)[O-])cc1 (stereo unspecified)	16%
CCOc1ccccc1N=C1C(=O)Nc2ccc([N+](=O)[O-])cc21	2%
Cc1ccc(-c2oc3ccccc3c(=O)c2O)cc1	3%
CCc1nnc(NC(=O)c2cnccn2)s1	9%
Brc1ccccc1OCCCCCn1ccnc1	5%
CCCCOc1ccc(C(=O)Nc2ccc3c(c2)C(=O)c2ccccc2C3=O)cc1	40%
CC(C)C(=O)NC(c1ccc(N(C)C)cc1)c1ccc2cccnc2c1O (stereo unspecified)	7%
CC1CCCN(C2=NC(=O)/C(=C\c3cccc(O)c3)S2)C1 (stereo unspecified)	12%
O=C(/C=C\c1ccccc1)Nc1ccc2oc(-c3ccccc3)nc2c1	16%
CCOc1cccc(N2C(=O)NC(=O)/C(=C\c3cn(CC(=O)OC)c4ccccc34)C2=O)c1	0%
COC(=O)C1=C(C)N=c2s/c(=C\c3ccccc3F)c(=O)n2C1c1ccc(OC)cc1 (stereo unspecified)	11%
O=C1N/C(=N\N=C\c2ccccc2O)SC1Cc1ccc(Br)cc1 (stereo unspecified)	16%
O=[N+]([O-])c1ccccc1S(=O)(=O)NCCSc1ccccc1	33%
COc1cc(/C=C(\C#N)c2nc3ccccc3s2)cc(Br)c1O	5%
COc1ccc(C(=O)N2CCc3ccccc3C2)cc1	15%
O=[N+]([O-])c1ccc2nc3c([nH]c4ccccc43)c(N3CCOCC3)c2c1	6%
CC(=O)C1C(=O)c2cc([N+](=O)[O-])ccc2C1=Nc1ccc(Br)cc1 (stereo unspecified)	6%
CCOc1cc(/C=C/C(=O)O)c(Br)cc1OC	8%
O=C(/C=C/c1ccccc1)C1=C(O)C(=O)N(c2ccccc2)C1c1cccc([N+](=O)[O-])c1 (stereo unspecified)	10%
O=C1NC(=S)N(c2ccccc2F)C(=O)/C1=C/c1ccc(-c2ccc(Cl)cc2)o1	14%

SMILES	inhibition
Clc1cccc(OCCCN2CCOCC2)c1Cl	2%
Cc1c(Cl)cccc1-c1ccc(C(=O)Nc2ccc(-c3nc4ccccc4o3)cc2)o1	54% (active)
Cc1ccc(C(=O)Nc2ccc3oc(-c4ccc(F)cc4Cl)nc3c2)cc1[N+](=O)[O-]	0%
COc1ccc(-c2csc(/C(C#N)=C\Nc3cccc(C)c3C)n2)cc1OC	17%
CCCC1=C(C(=O)OCC)C(c2cc(C)c(OC)cc2C)C(C#N)=C(N)O1 (stereo unspecified)	2%
Nc1ccc(C2=Nc3cccc4cccc(c34)N2)cc1	56% (active)
O=C(NN1C(=O)/C(=C/c2ccc(O)c(O)c2)SC1=S)c1ccccc1Br	50% (active)
COc1cc(OC)cc(C(=O)N2CCN(c3ccc([N+](=O)[O-])cc3Cl)CC2)c1	9%
C=CCOC(=O)C1=C(C)N(CC)C(=O)NC1c1ccc([N+](=O)[O-])cc1 (stereo unspecified)	57% (active)
COc1ccc2ccccc2c1/C=C1/C(=O)NC(=O)N(Cc2ccco2)C1=O	50% (active)
COc1cccc(N2C(=O)/C(=C/c3ccc(O)c(O)c3)SC2=S)c1	75% (active)
O=C1CS/C(=N/N=C/c2ccc(-c3ccc(Br)cc3)o2)N1	14%
COc1cc(/C=C/c2nc3ccccc3c(=O)n2-c2cccc([N+](=O)[O-])c2)ccc1O	61% (active)
O=S(=O)(N=Nc1c(O)[nH]c2ccc(Br)cc12)c1cccc2ccccc12	9%
COc1ccc(C(=O)NC(=S)Nc2ccc(S(=O)(=O)N=C(N)N)cc2)cc1	2%
COc1ccc([N+](=O)[O-])cc1-c1ccc(/C=N/n2cnnc2)o1	57% (active)
COc1cc(/C=C2\C(=O)NC(=O)N(C(C)(C)C)C2=O)cc(OC)c1O	18%
CCN(CC)CCCCCOc1cc(C)cc(C)c1	17%
CC(C)(C)C(=O)CC(=O)c1ccccc1	10%
CC(=O)Nc1cccc(NC(=O)c2cc(Cl)ccc2Cl)c1	56% (active)
CC1CC(=O)C2=C(C1)OC(N)=C(C#N)C2c1ccc(C(F)(F)F)cc1 (stereo unspecified)	2%
N#C/C(=C/c1ccc(Sc2ccccc2)o1)C(=O)NCc1ccccc1	25%
